High-throughput results (PubChem)
Sampled rows, rich in hits. Any-hit rate of the full collection: about 1.2%.
PI5P4K alpha inh: qHTS for Inhibitors of phosphatidylinositol 5-phosphate 4-kinase (PI5P4K); PI5P4Kalpha enzyme, ADP-Glo luminescence, 60 min; hits give low values; Phosphatidylinositol 5-phosphate 4-kinase type-2 alpha (Homo sapiens), P48426; AID 652105, 2013; 330,000 compounds, 1.2% hits; max response, %; active means max response of -50% or lower; inconclusive means between -30% and -50%; inactive means -30% or higher; further: value at the top dose of about 77 µM; on the % scale 0 is the no-effect control and ±100 the full control effect
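Enzyme plus substrate dispensed, test compounds pinned in, then ATP (5 microM final) added. After 60 min at RT, ADP-Glo reagent 1 for 45 min and reagent 2 for 30 min preceded luminescence imaging.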
GCN5L2 inh-1: qHTS Assay for Inhibitors of GCN5L2 | GCN5L2 HAT assay, ThioGlo1 CoA-SH fluorescence | AID 504327, 2011 | Potency, µM (doses to about 58.9 µM), without a hit: at the highest dose activity change, negative = inhibition, usual class: inhibitors | 390,000 compounds, 0.21% hits | Histone acetyltransferase KAT2A (Homo sapiens), Q92830; further: potency means the concentration at half of the fitted maximal effect; on the % scale 0 is the no-effect control and ±100 the full control effect
Target sequence (Q92830 whole entry, looked up): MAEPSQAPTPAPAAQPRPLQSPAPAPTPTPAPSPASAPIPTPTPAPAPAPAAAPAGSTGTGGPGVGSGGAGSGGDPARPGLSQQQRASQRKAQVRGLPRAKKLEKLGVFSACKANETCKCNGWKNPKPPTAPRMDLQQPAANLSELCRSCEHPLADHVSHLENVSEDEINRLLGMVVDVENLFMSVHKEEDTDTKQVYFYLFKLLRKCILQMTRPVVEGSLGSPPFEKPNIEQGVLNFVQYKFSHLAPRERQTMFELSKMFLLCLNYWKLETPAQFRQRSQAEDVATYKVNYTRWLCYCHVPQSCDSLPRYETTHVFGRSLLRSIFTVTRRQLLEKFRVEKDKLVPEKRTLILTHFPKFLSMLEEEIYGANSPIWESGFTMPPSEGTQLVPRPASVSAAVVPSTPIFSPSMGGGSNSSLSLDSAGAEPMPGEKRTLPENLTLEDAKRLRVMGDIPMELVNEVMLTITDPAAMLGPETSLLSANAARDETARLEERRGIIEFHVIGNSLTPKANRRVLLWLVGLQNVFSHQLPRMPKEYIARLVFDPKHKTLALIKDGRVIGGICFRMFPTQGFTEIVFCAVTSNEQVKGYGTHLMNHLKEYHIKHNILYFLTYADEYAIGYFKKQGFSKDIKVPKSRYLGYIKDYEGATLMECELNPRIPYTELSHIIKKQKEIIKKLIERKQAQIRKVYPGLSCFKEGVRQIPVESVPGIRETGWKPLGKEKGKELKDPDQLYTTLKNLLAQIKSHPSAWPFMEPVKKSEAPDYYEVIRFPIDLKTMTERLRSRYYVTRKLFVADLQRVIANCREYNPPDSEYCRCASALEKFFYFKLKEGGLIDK
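Enzyme at 20nM final was mixed with library compounds for 15 min at room temperature. Peptide H3(1-25) at 75uM, acetyl-CoA at 70uM and ThioGlo1 at 50uM were then added. Plates were read immediately and after 20 min (Ex340nm/Em540nm).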
Tb PGK inh: qHTS Assay to Find Inhibitors of Phosphoglycerate Kinase; PGK/GAPDH coupled, Kinase-Glo luminescence, 60 min; Potency, µM (doses to about 57.5 µM), without a hit: top-dose activity change, negative = inhibition, hits mostly inhibitors; 380,000 compounds, 0.043% hits; AID 602233, 2012; further: potency means the concentration at half of the fitted maximal effect; on the % scale 0 is the no-effect control and ±100 the full control effect; nearly all actives have a fitted effect of over 60% in size
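Luminescent ATP detection (Kinase-Glo Plus) follows a 60-minute room-temperature incubation, with wells lacking PGK as controls. Buffer: 100 mM TEA (pH 7.6), 5 mM MgCl2, 0.01% Tween-20. Coupling enzyme GAPDH (100 nM final) supplies unstable 1,3-BPG in-well.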
PI4K2A block: qHTS for small molecular inhibitors of PI4K2A. activity change, negative = inhibition, % at 76.9 µM. AID 1346378, 2018. 420,000 compounds, 0.13% hits. purified PI4K2A, ADP-Glo luminescence, 1 h; hits give low values. Phosphatidylinositol 4-kinase type 2-alpha (Homo sapiens), Q9BTU6; in the data active means activity change below about -50%; inconclusive means mostly about -30% to -49%;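 further: -100% = wells without enzyme as full effect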
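PI4K2A activity was measured by ADP-Glo luminescence: enzyme (4 ug/mL stock) and phosphatidylinositol (1.2 mM stock) in Tris pH 7.5/MgCl2/EGTA/Triton X-100 buffer were reacted with ATP (300 microM stock) for one hour at ambient temperature.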
RGS12 GoLoco inh-1: qHTS Assay for Inhibitors of RGS12 GoLoco Motif Activity (Red Fluorophore); Guanine nucleotide-binding protein G(i) subunit alpha-1 (Homo sapiens), P63096; Gai1:RGS12 GoLoco peptide FP, rhodamine, 10 min; Potency, µM (titrated, usually from 61.6 µM), inactives show top-dose activity, negative = inhibition, usual class: inhibitors; 230,000 compounds, 0.44% hits; active means well fitted inhibition curve with a large enough effect, not every such curve was filed as active; inactive means no such curve, though single readings can be large or run the other way; further: potency means the concentration at half of the fitted maximal effect; on the % scale 0 is the no-effect control and ±100 the full control effect; nearly all actives have a fitted effect of over 30% in size
Pin1 inhibitor: qHTS Assay to Find Inhibitors of Pin1 | Potency, µM (highest dose often 115 µM), for inactives: top-dose activity, negative = inhibition, usual class: inhibitors | Peptidyl-prolyl cis-trans isomerase NIMA-interacting 1 (Homo sapiens), Q13526 | AID 504891, 2011 | 390,000 compounds, 0.009% hits | Pin1 FP peptide displacement, HiFluor488, 10 min; active means well fitted inhibition curve with a large enough effect in the polarisation, with a control signal flat, not every such curve was filed as active; inconclusive means small, poorly fitted or top-dose-only effect, or effect the other way, or a change in a side signal; inactive means no such curve, though single readings can be large or run the other way; the % refers to the polarisation; further: potency means the concentration at half of the fitted maximal effect; on the % scale 0 is the no-effect control and ±100 the full control effect
RGS12 GoLoco inh-2: Confirmation qHTS Assay for Inhibitors of RGS12 GoLoco Motif Activity (Red Fluorophore); Gai1/rhodamine-RGS12 GoLoco peptide fluorescence polarization; AID 2390, 2010; 110 compounds, 50% hits; Potency, µM (doses to about 57.1 µM), for inactives: at the highest dose activity, negative = inhibition, most hits filed as inhibitors; shares compounds with RGS12 GoLoco inh-1
GCN5L2 inh-2: qHTS Assay for Inhibitors of GCN5L2: Hit confirmation; shares compounds with GCN5L2 inh-1; GCN5L2 HAT, ThioGlo1 CoA fluorescence, 20 min; Potency, µM, actives largely listed as inhibitors; 140 compounds, 70% hits; AID 588347, 2011
ADP-Glo counter: qHTS for Inhibitors of PI5P4K: ADP-Glo counter assay; ADP-Glo detection counter-screen, luciferase luminescence, no enzyme; 1,100 tested, under 10 active; Potency, µM (top dose mostly 76.9 µM), without a hit: at the highest dose activity change, negative = inhibition, usual class: inhibitors; shares compounds with PI5P4K alpha inh
Numbers without * were called inactive; i = inactive; ? = inconclusive; / = no result shown. Unless noted, the call rests on the fitted dose curve; in most records, active means well fitted curve in the direction sought with a large enough effect; inconclusive means small, poorly fitted or top-dose-only effect, or another doubt; inactive means no such curve, though single readings can be large; an effect the other way counts as inactive or inconclusive.

SMILES	PI5P4K alpha inh	GCN5L2 inh-1	Tb PGK inh	PI4K2A block	RGS12 GoLoco inh-1	Pin1 inhibitor	GCN5L2 inh-2	others
C[n+]1ccccc1Nc1cc([N+](=O)[O-])ccc1N	3	-17%	i	-7	/	6%	/
CNC(=O)NC(=O)C(C)OC(=O)c1c2c(nc3ccccc13)/C(=C/c1cccs1)CC2 (stereo unspecified)	?	14µM*	0%	-16	9%	?	?
COc1cc(OC)c(C2CC(=O)N3CN(c4ccc(C)cc4)CSC3=C2C#N)cc1OC (stereo unspecified)	-77*	?	3%	-4	8.9µM*	-8%	/	RGS12 GoLoco inh-2=?;ADP-Glo counter=-5%
Cc1ccc(CNc2ncnc3ccc(-c4ccoc4C)cc23)o1	/	/	/	-12	/	/	/	ADP-Glo counter=0%
Cc1ccc(C(=O)CSc2ncc3c(n2)-c2ccccc2N(Cc2ccc(Cl)cc2)S3(=O)=O)cc1	/	24%	6%	-4	/	-10%	/
Cn1c(=O)[nH]c(NC2CCCCC2)c([N+](=O)[O-])c1=O	-13	-6%	14%	4	6%	0%	/
N=C1/C(=C/c2ccc(-c3cccc(C(=O)O)c3)o2)C(=O)N=C2SC=C(c3ccccc3)N12	-83*	22µM*	?	-6	29%	?	16*
COc1cc(C2(c3ccc(O)c(OC)c3)C(=O)Nc3c(Br)cc(Br)cc32)ccc1O	-4	/	6%	4	/	?	/
Cc1ccc2c(c1C)NC(C(=O)O)C1CC=CC21 (stereo unspecified)	/	22µM*	?	-18	64%	7.6µM*	14*
C[C@H]1CN=C(Nc2ccccc2)N1CCCC1CCCCC1	0	-4%	-9%	-2	/	-3%	/	ADP-Glo counter=-5%
CCCCn1c(NC(=O)c2ccccc2Cl)c(C#N)c2nc3ccccc3nc21	-4	-11%	-22%	-26	5%	?	/
O=C(CCC(=O)N1CCCC1)N1CCCC1	1	1%	1%	-1	/	4%	/
COc1ccc(NC(=O)COC(=O)CN2C(=O)NC(C)(C)C2=O)cc1	4	-1%	-4%	5	/	-4%	/
Cc1ccc(S(=O)(=O)NC(C(=O)Oc2ccc3c(C(F)(F)F)cc(=O)oc3c2)c2ccccc2)cc1 (stereo unspecified)	-5	?	5%	0	14%	-8%	?
O=C(COC(=O)c1ccccc1)Nc1ncc([N+](=O)[O-])s1	-74*	?	?	-5	/	/	4.6*
COC(=O)c1sccc1NC(=O)CC1C(=O)NCCN1C(=O)c1c(F)cccc1Cl (stereo unspecified)	-8	?	10%	-2	-3%	-4%	?
Cc1ccccc1-n1c(SCC(=O)N2CCCCC2)nc(O)cc1=O	-2	-3%	3%	-2	/	0%	/
CC1=C(SCc2ccccc2)C(=O)c2ccccc2C1=O	?	/	i	?	/	?	/
CCOC(=O)CC1=C(C(=O)OCC)C(c2cccs2)C(C#N)=C(N)O1 (stereo unspecified)	-6	/	5%	-1	3%	7%	/
O=C(COC(=O)c1cc(=O)[nH]c2ccccc12)NCc1ccc(F)cc1	-4	2%	-2%	-2	/	1%	/
O=C(O)c1cccc2c1C(=O)c1ccc(-c3ccc(F)cc3OCc3ccccc3)cc1S2(=O)=O	-27	22µM*	-3%	-3	/	?	?
CCCC(=O)NCCCc1nc2ccccc2[nH]1	-1	-10%	8%	6	-2%	3%	/
CCOC(=O)c1cnc2cc(C)nn2c1-c1ccccc1	0	40µM*	5%	-3	-1%	-7%	14*
COc1ccc(NC(=O)CSc2nc3nc(-c4cccs4)cc(C(F)(F)F)c3c(=O)[nH]2)c(OC)c1	-53*	-10%	-2%	2	12%	0%	/	ADP-Glo counter=-1%
Cc1nn(C)c(C)c1N1C(=O)c2cccc3c(N)ccc(c23)C1=O	-6	-13%	-9%	4	22µM*	?	/	RGS12 GoLoco inh-2=13µM*
SMILES	PI5P4K alpha inh	GCN5L2 inh-1	Tb PGK inh	PI4K2A block	RGS12 GoLoco inh-1	Pin1 inhibitor	GCN5L2 inh-2	others
CSS(=O)(=O)c1cccc2cccnc12	-91*	8.9µM*	9%	6	-17%	5%	5.8*
O=C(Oc1ccc2ccc(=O)oc2c1)c1ccco1	4	0%	-9%	7	/	-13%	/
CCC(C)Sc1ccc(-c2nc3ccccn3c2NCc2ccccc2)cc1OC (stereo unspecified)	-2	22µM*	-10%	-5	/	5%	?
CCc1c(C)sc(NC(=O)Cn2nc(C)c([N+](=O)[O-])c2C)c1C(N)=O	-58*	-4%	10%	5	3%	8%	/	ADP-Glo counter=0%
CCc1ccc([C@@H]2CC=C(C(=O)O)[C@H](c3ccc(C(C)(C)C)cc3)N2S(=O)(=O)c2ccc(C)cc2)cc1	?	18µM*	?	-7	/	/	18*
COC(=O)c1ccc(NC(=O)CSc2ccccn2)cc1	3	-2%	-8%	1	13µM*	-2%	/	RGS12 GoLoco inh-2=?
